NS1 inh: inhibitors of influenza NS1 protein function; Potency, µM (highest dose often 46.1 µM), for the others: top-dose activity, positive = more growth; 270,000 tested, 0.4% active; calls by dose curve; also: potency is read from the fitted curve at half-maximal effect; actives are rising curves; nearly all actives have a fitted effect of over 50% in size
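OD600 was taken as the measure of yeast growth restored by compound in an NS1-expressing S. cerevisiae strain. Cells had been washed out of glucose medium and diluted 1:100 into galactose -URA medium, pH 6.0.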
Cycloheximide cs: counter-screen hit for Shiga toxin inhibitors, cycloheximide. 300,000 tested, 12% active. AID 2314. max response, %. cell reporter, cycloheximide protein synthesis inhibition counterscreen; in the data active = max response mostly above about 13%, no sharp cut-off; inactive = mostly below about 14%; also: read at 38.3 µM for the half of the compounds with a filed dose; 0% is about no effect
AmpC no deterg: blocks E. coli AmpC beta-lactamase in detergent-free assay. 330,000 tested, 0.52% active. AID 485341. Potency, µM (doses to about 57.1 µM), inactives show at the highest dose activity change, negative = inhibition, hits mostly inhibitors. AmpC nitrocefin hydrolysis, absorbance 480 nm, 0.0001% Triton;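 also: potency is read from the fitted curve at half-maximal effect; plate controls were no compound for no effect and no enzyme for full effect; nearly all actives have a fitted effect of over 20% in size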
Target sequence (P00811 whole entry, looked up): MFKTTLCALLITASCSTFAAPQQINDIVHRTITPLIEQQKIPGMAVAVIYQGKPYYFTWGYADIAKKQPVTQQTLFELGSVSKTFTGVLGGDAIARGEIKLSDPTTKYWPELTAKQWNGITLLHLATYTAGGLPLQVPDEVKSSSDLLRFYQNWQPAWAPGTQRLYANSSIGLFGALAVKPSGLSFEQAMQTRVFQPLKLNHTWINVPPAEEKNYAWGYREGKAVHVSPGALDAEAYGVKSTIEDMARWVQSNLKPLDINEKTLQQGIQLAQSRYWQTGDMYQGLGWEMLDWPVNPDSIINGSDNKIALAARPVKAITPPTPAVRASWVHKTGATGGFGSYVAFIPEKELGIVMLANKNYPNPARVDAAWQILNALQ
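20 mM phosphate pH 7.0 + 0.01% (detergent screen) or 0.0001% Triton X-100; 5.3 nM AmpC reagent; cpd preinc 15 min RT; nitrocefin (800 uM stock) to start; A480 q20 s × 4 min; Activity was normalised to no-enzyme and no-compound control wells.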
Shiga inhibitor: inhibitors of Shiga toxin in Vero cells. inhibition, % at 38.7 µM. 290,000 tested, 9.2% active. AID 2315. Vero cells, Shiga toxin protein synthesis inhibition reporter; in the data active = inhibition mostly above about 28%, no sharp cut-off; inactive = mostly below about 43%; also: 0% is about no effect
AmpC inh detg: AmpC beta-lactamase inhibition with detergent present. P00811. AmpC hydrolysis of nitrocefin, absorbance 480 nm, 0.01% Triton. Potency, µM (highest dose often 114 µM), without a hit: at the highest dose activity change, negative = inhibition, most hits filed as inhibitors. 370,000 tested, 0.041% active. AID 485294;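 also: potency is read from the fitted curve at half-maximal effect; 0% = no-compound wells and -100% = no-enzyme wells; nearly all actives have a fitted effect of over 25% in size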
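20 mM phosphate pH 7.0 + 0.01% (detergent screen) or 0.0001% Triton X-100; 5.3 nM AmpC reagent; cpd preinc 15 min RT; nitrocefin (800 uM stock) to start; A480 q20 s × 4 min; Activity was normalised to no-enzyme and no-compound control wells.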
The depositor's hits bear a star; ? = inconclusive; / = no result given. Many of the other results were omitted from the sample, so hits are more common in it than they were. Unless noted, calls follow the shape of the dose curve; as a rule, active = well fitted curve in the direction sought with a large enough effect; inconclusive = small, poorly fitted or top-dose-only effect, or another doubt; inactive = no such curve, though single readings can be large; an effect the other way counts as inactive or inconclusive.

SMILES	NS1 inh	Cycloheximide cs	AmpC no deterg	Shiga inhibitor	AmpC inh detg
O=c1oc2ccc3ccccc3c2cc1-c1nnc(-c2ccccc2)o1	-52%	42*	-26%	19	0%
CC(Oc1cc2oc(=O)c3c(c2cc1Cl)CCC3)C(=O)NCCN1CCOCC1 (stereo unspecified)	16%	-6	44%	-5	-2%
CCCc1cc(N2CCOCC2)n2ncc(-c3ccccc3)c2n1	-3%	39*	7%	58*	-2%
N=C1S/C(=C\c2ccco2)C(=O)N1c1ccc2c(c1)OCO2	2%	33*	-59%	74*	0%
O=C(Nc1ccccn1)c1cccs1	-67%	52*	/	76*	-4%
CN(C)C(=S)NC(=NCc1ccc([N+](=O)[O-])cc1)c1ccccc1	1%	-4	2%	16	-9%
COc1ccc(CC(=O)O/N=C(\N)c2ccc(OC)cc2)cc1	-31%	64*	-2%	71*	1%
O=C(NCC1CCCO1)c1cccc(S(=O)(=O)N(Cc2ccccc2)c2ccccc2)c1 (stereo unspecified)	/	/	53%	/	?
CCOc1ccc(NC(=O)CCN2C(=O)c3cccc([N+](=O)[O-])c3C2=O)cc1	-1%	-2	-6%	-7	-15%
CC(C)(C)c1ccc(C(=O)N/N=C/c2ccccn2)cc1	-58%	45*	-28%	85*	0%
CC1Cc2ccccc2N1C(=O)CSc1ccccc1 (stereo unspecified)	2%	51*	-25%	98	-12%
COc1ccc(OC)c(NC(=O)COC(=O)CNC(=O)c2ccc(OC)c(OC)c2)c1	-1%	-5	-44%	-18	-13%
CCCCN1C(=O)NC(c2ccc(OC)cc2)C(C(=O)OCc2ccccc2)=C1C (stereo unspecified)	-6%	5	-22%	17	4%
O=c1[nH]c(/C=C/c2cccc3ccccc23)nc2ccccc12	2%	27	-24%	46	-9%
Cc1ccc(OC(=O)CSc2nnc(-c3ccc4c(c3)OCO4)o2)c(C)c1	/	/	/	/	6%
Cc1ccc(NC(=O)C2CCCN(c3ncccn3)C2)cc1F (stereo unspecified)	-8%	23*	-13%	54	-14%
COc1ccc(S(=O)(=O)N2CCCOC2CNC(=O)C(=O)NCc2ccccn2)cc1 (stereo unspecified)	0%	-5	8%	0	-1%
CCOc1ccc2nc(NC(=O)COC)sc2c1	-8%	34*	-19%	114	5%
COc1cc(/C=C2\SC(=S)N(NC(=O)c3ccc(O)c(OC)c3)C2=O)ccc1O	3%	21*	-53%	23	0%
Cc1ccc(NC(=O)c2ccccc2F)nc1	-9%	43*	-16%	66*	?
Cc1oc(-c2ccccc2)cc1C(=O)Nc1cccc(C(=O)O)c1	-10%	12	-21%	-10	?
O=C(Oc1ccc(Cl)cc1)c1ccc(COC(=O)c2cnccn2)cc1	-123%	40*	60%	87*	-4%
CCCN1CCN(CC2=C(C(=O)OCC)C(c3cccc(OC)c3OC)NC(=O)N2)CC1 (stereo unspecified)	/	/	/	/	2%
CC(=O)Nc1cccc(N=NN2CCOCC2)c1	0%	-2	-16%	-3	-2%
Cn1c(=O)c2ncn(CC(=O)Nc3nc(-c4ccc(Cl)cc4)cs3)c2n(C)c1=O	/	2	-32%	-12	3%
SMILES	NS1 inh	Cycloheximide cs	AmpC no deterg	Shiga inhibitor	AmpC inh detg
O=C(Nc1ccc(Nc2ccccc2)cc1)c1ccc(Cl)c([N+](=O)[O-])c1	-73%	0	-39%	6	?
CC(C)Oc1cccc(C(=O)NC(=S)Nc2ccc(N3CCN(C)CC3)cc2)c1	6%	26*	103%	40	5%
O=C(CCS(=O)(=O)Cc1ccccc1)Nc1nc2c(s1)CCCC2	-17%	10	-5%	3	0%
O=C(NCc1cccs1)c1ccccc1	-3%	-3	-7%	-1	-11%
COc1ccc(N=C2C(=Nc3ccc(OC)cc3)N(c3ccc(OC)cc3)C(=S)N2C(=O)c2ccc(OC)cc2)cc1	9%	14*	-12%	42*	?
Cc1cc(-c2nnc(CCC(=O)NC(C)c3ccc(F)cc3)o2)no1 (stereo unspecified)	2%	10	3%	43	-3%
O=C(CSc1nccn1Cc1ccc(F)cc1)Nc1ccc2c(c1)OCCO2	/	/	/	/	1%
CCOC(=O)C1(Cc2ccc(OC)cc2)CCN(C(=O)c2cc(C)on2)CC1	-6%	18*	87%	18	-12%
Cc1cc(OCC(=O)Nc2sc3c(c2C#N)CCC(C)C3)ccc1Cl (stereo unspecified)	/	/	/	/	13%
Nc1ccc(-c2nc3ccc(-c4nc5ccccc5o4)cc3[nH]2)cc1	5%	28*	-14%	39	?
O=C(O)c1ccc(CNC(=O)c2ccc3c(c2)OCCO3)cc1	5%	-3	-12%	-4	6%
O=C(NCCSc1ccccc1)c1cncc(Br)c1	-7%	33*	-14%	11	-10%
CC(C)(O)C#Cc1ccc(C(=O)Nc2ccc3c(c2)OCO3)s1	?	58*	-28%	107*	-16%
COc1ccc(C2CC(c3ccccc3)=NN2C(=O)c2cccs2)cc1 (stereo unspecified)	21%	73*	9%	75*	1%
C/C(CC(=O)Nc1ccc(OCc2ccccc2)cc1)=N\NC(=O)C(=O)Nc1ccccc1C	-5%	26*	-44%	65*	?
Cc1ccc(NC(=O)COC(=O)/C(=C/c2cccs2)c2cccs2)cc1S(=O)(=O)N(C)C	?	31*	?	89*	-13%
Cn1cc(C(=O)C(=O)N2CCc3ccccc32)c2ccccc21	-4%	1	-18%	-19	7%
Cc1cc(C)nc(NC(=O)c2ccc(C)o2)n1	9%	-2	-13%	-4	-4%
Cc1ccc(C(=O)OCC(=O)c2ccc[nH]2)s1	0%	30*	-29%	76*	-4%
O=C(CNC(=O)c1ccc(Br)cc1)c1ccc(Br)cc1	19%	1	-43%	27	-3%
O=C(NC1CC1)C1=C[C@H](C2CCCCC2)C[C@H](OCCCCO)O1	1%	-8	123%	14	-1%
CCCCn1c(O)c(N=Nc2ccccc2O)c2ccccc21	/	/	-24%	/	14%
O=c1cc(CSc2nc3ccccc3[nH]2)c2ccccc2[nH]1	-5%	28*	-22%	53*	1%
O=C(NCCN1CCCCC1)c1ccc2c(c1)OCCO2	2%	14*	-5%	31	?
CC(C)c1c(C(=O)N/N=C2\CCc3ccccc32)nnn1-c1nonc1N	1%	-6	-20%	35	-7%
Nc1ccc(-c2nc3ccc(N)cc3o2)cc1	-10%	39*	-20%	35	-10%
Cc1ccc(C)c(OCC(=O)N2CCN(c3ncccn3)CC2)c1	/	/	-10%	/	?
COCCN(C(=O)c1ccco1)c1nnc(-c2ccc(F)cc2)s1	3%	23*	65%	44	-1%
O=C1N=C(N2CCCCC2)SC1=C1CCCC1	-15%	26*	-16%	45*	-16%
CCOC(=O)c1ccc(NC(=S)N2CCSC2c2ccc(Cl)cc2)cc1 (stereo unspecified)	11%	6	-12%	10	-3%

Source: PubChem BioAssay
